Results published in ChEMBL document CHEMBL3988442, “University of Dundee, Small-Polar-MMV Screening Library” (2021).
Out of some 69,000 compounds screened, about 950 (1.4%) showed an effect of 50% or more. This excerpt belongs to a sample that is enriched for strong results.

These compounds were tested on Mycobacterium tuberculosis (assay: Cornell M. t heat shock assay; also: in the data most compounds retested in dose-response had high values).
Assay type: functional, organism-based
Design: dose or concentration left out as unconfirmed

Structure (SMILES)	Percent Effect
O[C@@H]1CN(c2cnc3ccccc3n2)CC[C@H]1c1ccc2c(c1)OCO2	107.1%
CCn1nc(C)c(CNC(=O)c2nnc3ccc(OC)cc3n2)c1C	-6.041%
Cc1ccc(CN(CCCn2ccnc2)Cc2cnn(C)c2)s1.O=C(O)CC(O)(CC(=O)O)C(=O)O	-39.87%
COc1cccc(CN2C[C@@H]3COC[C@]3(COCc3ccccn3)C2)c1.O=C(O)C(F)(F)F.O=C(O)C(F)(F)F	-27.12%
COC(=O)C1CCN(C(=O)c2nnc3ccc(Cl)cc3n2)CC1	26.61%
COCCNc1nc(-n2nc(C)cc2C)nc2sc3c(c12)CCCC3	40.33%
O=C(N[C@H]1CCCC[C@@H]1O)c1cccc(-c2nc3ccccc3[nH]2)c1	55.91%
CC(C)Oc1ncnc2c1CCN(Cc1ccco1)CC2.O=C(O)C(F)(F)F	-23.01%
N[C@@H]1CCC[C@@H](Oc2ccc(F)cc2Oc2ccccc2)[C@@H]1O	-7.942%
Cc1nc2c(c(N3CCN(c4ncccc4C(N)=O)CC3)n1)CCNC2	6.854%
COCC1CN(CC2CC2)Cc2nccn2C1.O=C(O)C(F)(F)F (centres undefined)	-7.797%
O=C(O)C(F)(F)F.O=C(c1cnccn1)N1CCCC2(CCN(c3ccccn3)C2)C1 (centres undefined)	-26.38%
Fc1ccc2[nH]c(C3CCCN3CCCn3cccn3)nc2c1 (centres undefined)	-23.88%
CN(C)C(C(=O)N1CCC(N2CCSCC2)CC1)c1ccccc1F (centres undefined)	64.18%
CCN1CCN(C)C(=O)C12CCN(Cc1csc(C)n1)CC2.O=C(O)C(F)(F)F	25.71%
Cc1nocc1C(=O)N1CCOC2(COCCN(C(C)C)C2)C1.O=C(O)C(F)(F)F (centres undefined)	1.76%
CC(Nc1nc(-c2ccncc2)nc2c1CCNC2)c1ccccc1 (centres undefined)	18.8%

Structure (SMILES)	Percent Effect
COC1CN(C(=O)OCC(C)C)CCC(=O)N(C)c2ccccc21 (centres undefined)	53.04%
CN(C)C(C(=O)N1CCSCC1)c1ccccc1F (centres undefined)	7.911%
O=C(O)C(F)(F)F.O=C1COC2(CCN(CC3CCC3)CC2)CN1c1cncnc1	-21.31%
O=C(CCn1c(=O)oc2ccccc21)NCC(O)c1ccccc1 (centres undefined)	71.18%
Cc1cccc(CN2C(=O)C[C@@H]3[C@@H]2CCN3Cc2ccsc2)n1.O=C(O)C(F)(F)F.O=C(O)C(F)(F)F	-5.235%
COc1cccnc1-c1ccc(F)c2c1OC(CN)C2 (centres undefined)	-14.02%
Cc1nc(NC(C)C)nc2c1CN(Cc1cccs1)CC2	99.87%
CS(=O)(=O)N1CCc2ccc(=O)n(CCN3CCCC3)c2CC1.O=C(O)C(F)(F)F	21.99%
Cc1cccnc1CN(C)C(C(=O)O)c1ccc(-c2ccn[nH]2)cc1 (centres undefined)	46.05%
COCc1nc2cc(NCc3ccc(CO)o3)ccc2o1	-21.34%
O=C(NCc1cccnc1)N1CCc2ncnc(NC3CC3)c2CC1.O=C(O)C(F)(F)F	-0.2594%
CN1CCC(CNC(=O)c2cccc(NC(N)=O)c2)c2ccccc21 (centres undefined)	13.83%
O=C(O)C(F)(F)F.O=C(O)C(F)(F)F.c1cncc(C2COC3(CCN(Cc4nccs4)CC3)C2)c1 (centres undefined)	-9.404%
CC(C)c1nc2c(n1C)CCN(Cc1nc(-c3ccsc3)no1)C2	103.5%
CNC(=O)[C@@H]1[C@@H](OC(=O)Nc2ccccc2)C(=O)N(C)C12CCNCC2	60.88%
C=C(C)CN1CCN(Cc2cnc(-c3ccccc3C)nc2)CC1.O=C(O)CC(O)(CC(=O)O)C(=O)O	1.349%
CCN1CC(O)CN(C(=O)c2ccc(SC)cc2)CC1=O (centres undefined)	25.41%
